The results in this text go back to PubChem BioAssay AID504381 (The Scripps Research Institute Molecular Screening Center, 2011).

The test system of the experiment is Sigma receptor 2. The experiment in a line: radioligand displacement at receptors and transporters – biochemical, PDSP panel, Set 2, late-stage follow-up (AID 504381). The conditions noted are these: PDSP radioligand binding panel, at 10 µM, hits give high values. A general note: Loss of bound radioactivity is the signal in a displacement assay; it reports binding, not function.

A number with no mark means an inactive call. No rule for the calls is given here.

For orientation: inhibition means the change of the read-out against control, counted positive when it falls. As for `CC(=O)c1ccc2c(c1)Nc1ccccc1S2`, the inhibition was -12.2%.
